Source: PubChem BioAssay (EPA / NIEHS)
Activity calls are given as the source filed them. Rule for the calls: active = hit-call score of the fitted dose curve at least 0.9, where 1 is the maximum; inactive = score below 0.9.

Read-out: Cyclin D2 (CCND2), CCND2 (gene 894)
Assay: LTEA_HepaRG_CCND2: Life Technologies and Expression Analysis (LTEA) Assay for Cyclin D2 (CCND2) using HepaRG (AID 2283449);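 note: CCND2 transcript measured by TaqMan qRT-PCR and normalised to three housekeeping genes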
Settings: mRNA level, 48 h; actives raise or lower the signal
Experimental: LTEA_HepaRG is a cell based, multiplexed-readout assay that uses HepaRG, a human liver cell line, with measurements taken at 48 hours after chemical dosing on a 96-well plate.LTEA_HepaRG_CCND2 is one of 102 assay component(s) measured in the LTEA HepaRG cell culture assay. It is a marker of Cell proliferation, survival, death.Data from the assay component LTEA_HepaRG_CCND2 was analyzed into 1 endpoint. This assay endpoint, LTEA_HepaRG_CCND2, was analyzed with bidirectional fitting relative to DMSO as the negative control and baseline of activity. Using a type of inducible reporter, measures of mRNA induction for gain or loss-of-signal activity can be used to understand regulation of transcription factor activity. To generalize the intended target to other relatable targets, this assay endpoint is annotated to the cell cycle intended target family, where the subfamily is Cell proliferation, survival, death.
A total of 1060 chemcials from the ToxCast library were tested in eight-point concentration-response experiments. Cell culture and cytotoxicity assays were conducted at Thermo Fisher Scientific's Custom Services facility (Madison, WI). A single lot of human HepaRG cells (Thermo Fisher Scientific, Frederick, MD) was used for the cell culture experiments. 96-well format collagen type I coated plates of human HepaRG cells were prepared using established methods. Briefly, cryopreserved HepaRG cells were thawed, plated at a density of approximately 100,000 cells/well in HepaRG Thaw, Plate, and General Purpose media (HPRG770, Thermo Fisher Scientific), and incubated for 48 hours. 0.5% DMSO was selected as vehicle control to balance the requisite need of DMSO in HepaRG cultures to maintain differentiation (for example, baseline metabolism, proportions of hepatocytes vs. cholangiocytes), while enabling further hepatic receptor pathway activation (for example, PXR and CAR) in response to chemical exposure. 48 hours after plating, the culture medium was replaced with HepaRG Serum-Free Incudtion Media. Cells were exposed to each test chemical in duplicate and maintained in CO2 incubators for another 48 hours. Chemical plates were thawed to room temperature and 200x concentrations of treatment groups were prepared. 8-point conentration-reponse curves were made with the highest exposure at 100 uM, followed by half-log dilutions, all in 0.5% DMSO. Each test plate contained variouse controls, induction positive controls (1mM phenobarbital), cytotoxicity positive controls ([…] aflatoxin B1), vehicle controls (0.5% DMSO), and total lysis controls (0.5% DMSO). Cell morphology images were taken using an Essen IncuCyte FLR automated microscope, with six 96-well plates imaged in about 24 minutes. Images were captured and exported and JPEG files. Spent culture media was transfered to black-well plates for the LDH assay, and remaining media was sorted at -80 C for later use. Cells were treated with RLT buffer and frozen until shipped for gene expression analysis. Total RNA was isolated from the cell suspension in 75 uL of Buffer RLT (Qiagen, Germantown, MD 20874) by Quintiles/Expression Analysis (Durham, NC) using a custom isolation procedure. Total RNA from each plate well was transferred to a preamplification plate. Fluidigm's 96.96 Dynamic ArrayTM (Fluidigm, Amsterdam, the Netherlands) technology was used for gene expression analyses by quantitative reverse transcription polymerase chain reaction (qRT-PCR, performed by Quintiles/Expression Analysis, Durham, NC)89. Standard TaqManTM Assays (Applied Biosystems/ThermoFisher Scientific, Foster City, CA) were used to assess the expression of 93 genes selected based on their selectivity and sensitivity to important hepatic receptors known to be modulated by environmental chemicals; importance in human hepatocyte functionality; and hepatotoxicity. […]

SMILES	outcome
CCC(C)Nc1c([N+](=O)[O-])cc(C(C)(C)C)cc1[N+](=O)[O-] (stereo unspecified)	inactive
Oc1cc(Cl)ccc1Oc1ccc(Cl)cc1Cl	inactive
CC(C)(C)C(O)C(Oc1ccc(Cl)cc1)n1cncn1 (stereo unspecified)	inactive
O=C(O)COc1ccc(Cl)cc1Cl	inactive
O=S(=O)(O)C(F)(F)C(F)(F)C(F)(F)C(F)(F)C(F)(F)C(F)(F)C(F)(F)C(F)(F)F	inactive
CC1(C)C(C=C(Cl)Cl)C1C(=O)OC(C#N)c1ccc(F)c(Oc2ccccc2)c1 (stereo unspecified)	inactive
CNC(=O)Oc1cccc(N=CN(C)C)c1	inactive
OCCOc1ccccc1	inactive
CCC(C)(C)C(=O)OC1=C(c2ccc(Cl)cc2Cl)C(=O)OC12CCCCC2	inactive
COc1nn(CSP(=S)(OC)OC)c(=O)s1	inactive
COP(=S)(OC)Oc1ccc(SC)c(C)c1	inactive
CNC(=O)Oc1ccccc1OC(C)C	inactive
N#Cc1c(Cl)c(Cl)c(Cl)c(C#N)c1Cl	inactive
CC(C)(C)C(O)/C(=C\c1ccc(Cl)cc1Cl)n1cncn1 (stereo unspecified)	inactive
N#CN	inactive
O=C(O)C(F)(F)C(F)(F)C(F)(F)C(F)(F)C(F)(F)C(F)(F)C(F)(F)F	inactive
CCOC1Oc2ccc(OS(C)(=O)=O)cc2C1(C)C (stereo unspecified)	inactive
COP(=O)(OC)OC=C(Cl)Cl	inactive

SMILES	outcome
CC(C)N(C(=O)COc1nnc(C(F)(F)F)s1)c1ccc(F)cc1	inactive
O=[N+]([O-])c1c(Cl)c(Cl)c(Cl)c(Cl)c1Cl	inactive
CCc1ccc(C(=O)NN(C(=O)c2cc(C)cc(C)c2)C(C)(C)C)cc1	inactive
O=C(O)CCCOc1ccc(Cl)cc1Cl	inactive
ClC1C(Cl)C(Cl)C(Cl)C(Cl)C1Cl (stereo unspecified)	inactive
CCCN(CCOc1c(Cl)cc(Cl)cc1Cl)C(=O)n1ccnc1	inactive
Cc1[nH]c(=O)n(C(C)(C)C)c(=O)c1Cl	inactive
CCC(C)(NC(=O)c1cc(Cl)c(C)c(Cl)c1)C(=O)CCl (stereo unspecified)	inactive
O=[N+]([O-])/N=C1\NCCN1Cc1ccc(Cl)nc1	inactive
CCOCN(C(=O)CCl)c1c(C)cccc1CC	inactive
Oc1ccc(Cl)cc1Cc1ccccc1	inactive
COP(=S)(OC)Oc1ccc([N+](=O)[O-])cc1	inactive
CNC(=O)/C=C(\C)OP(=O)(OC)OC	inactive
O=C1c2ccccc2C(=O)N1SC(Cl)(Cl)Cl	inactive
CN1CSC(=S)N(C)C1	inactive
CNC(=O)CSP(=S)(OC)OC	inactive
CCCN(CCC)c1c([N+](=O)[O-])cc(C(F)(F)F)cc1[N+](=O)[O-]	inactive
O=C(NC(=O)c1c(F)cccc1F)Nc1ccc(OC(F)(F)C(F)OC(F)(F)F)c(Cl)c1 (stereo unspecified)	inactive
